Assay results taken from PubChem BioAssay (Tox21).
Records with an inconclusive call do not appear. Active and inactive are the calls of the source. Unless noted, calls follow the shape of the full dose curve.

What was measured:
[1] = biological target: Peroxisome proliferator-activated receptor delta (Homo sapiens) (UniProt Q03181); assay: qHTS assay to identify small molecule agonists of the peroxisome proliferator-activated receptor delta (PPARd) signaling pathway (AID 743212); details: HEK293H PPARd-UAS-bla, beta-lactamase FRET ratio, 17 h; series mostly up to 62.6 µM
How it was run: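 Quantitative high-throughput agonist screen in a HEK293H beta-lactamase reporter line under UAS control. Compounds in DMSO, at 37 C. Fluorescence read after 2 h with FRET substrate at room temperature.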

[2] = biological target: Bile acid receptor (Homo sapiens) (UniProt Q96RI1); assay: qHTS assay to identify small molecule agonists of the farnesoid-X-receptor (FXR) signaling pathway (AID 743220; active = well fitted activation curve with a large enough effect in the signal ratio in the repeat runs, not every such curve was filed as active; the % refers to the signal ratio); details: HEK293T FXR-UAS-bla, beta-lactamase FRET ratio, 16 h; series mostly up to 62.6 µM
How it was run: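 Beta-lactamase reporter under UAS control in GeneBLAzer FXR HEK 293T cells (5000/well) measured with LiveBLAzer FRET substrate after 2 h at room temperature. Compound exposure lasted 16 h at 37C.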

[3] = qHTS assay to identify small molecule antagonists of the farnesoid-X-receptor (FXR) signaling pathway - cell viability counter screen (AID 743221; active = well fitted cell-killing curve with a large enough effect in the repeat runs, not every such curve was filed as active; also: nearly all actives have a fitted effect of over 50% in size); details: FXR-bla HEK293T viability, CellTiter-Glo luminescence, 16 h; series mostly up to 62.6 µM
How it was run: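 After a 5 h settling period, FXR-bla HEK 293T cells receive compound and chenodeoxycholic acid (50 uM final) and incubate 16 h at 37 C; CellTiter-Glo luminescence, read after 30 min at room temperature, reports cell viability.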

[4] = biological target: Vitamin D3 receptor (Homo sapiens) (UniProt P11473); assay: qHTS assay to identify small molecule agonists of the vitamin D receptor (VDR) signaling pathway (AID 743222); details: HEK293T VDR-UAS-bla, beta-lactamase FRET ratio, 16 h; series mostly up to 63.5 µM
How it was run: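 VDR-bla cells plated 4 h at 37 C, then exposed to compounds for 16 h at 37 C. Beta-lactamase reporter activity measured by fluorescence after 2 h room-temperature loading with LiveBLAzer B/G FRET substrate.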

[5] = biological target: Vitamin D3 receptor (Homo sapiens) (UniProt P11473); assay: qHTS assay to identify small molecule antagonists of the vitamin D receptor (VDR) signaling pathway (AID 743223; active = well fitted inhibition curve with a large enough effect in the signal ratio in the repeat runs, not every such curve was filed as active; the % refers to the signal ratio); details: VDR-UAS-bla HEK293T, beta-lactamase FRET ratio, 16 h; series mostly up to 61 µM
How it was run: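 Reporter line VDR-bla; stimulus 1alpha,25-(OH)2 vitamin D3, 3 nM final; compound co-addition, 16 h 37C/5% CO2; LiveBLAzer B/G substrate 2 h RT; fluorescence intensity.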

[6] = biological target: Bile acid receptor (Homo sapiens) (UniProt Q96RI1); assay: qHTS assay to identify small molecule antagonists of the farnesoid-X-receptor (FXR) signaling pathway (AID 743217; active = well fitted inhibition curve with a large enough effect in the signal ratio in the repeat runs, not every such curve was filed as active; the % refers to the signal ratio); details: HEK293T FXR-UAS-bla, beta-lactamase ratio, CDCA-stimulated, 16 h; series mostly up to 62.6 µM
How it was run: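 FXR-UAS-bla HEK 293T cells (beta-lactamase reporter) given compound plus chenodeoxycholic acid (50 uM final), 16 h at 37C. LiveBLAzer B/G FRET substrate added for 2 h at room temperature; fluorescence read.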

[7] = qHTS assay to identify small molecule antagonists of the peroxisome proliferator-activated receptor delta (PPARd) signaling pathway - cell viability counter screen (AID 743213; active = well fitted cell-killing curve with a large enough effect in the repeat runs; also: nearly all actives have a fitted effect of over 50% in size); details: PPARd-bla HEK293H viability, CellTiter-Glo luminescence, 17 h; series mostly up to 62 µM
How it was run: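 CellTiter-Glo was added to PPARd-bla HEK293H wells following 17 h compound treatment in the presence of 300 nM L165041. Luminescence was recorded after 30 min at room temperature.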

Measured: Potency

Chain of Vitamin D3 receptor (Homo sapiens) (P11473 whole entry, looked up): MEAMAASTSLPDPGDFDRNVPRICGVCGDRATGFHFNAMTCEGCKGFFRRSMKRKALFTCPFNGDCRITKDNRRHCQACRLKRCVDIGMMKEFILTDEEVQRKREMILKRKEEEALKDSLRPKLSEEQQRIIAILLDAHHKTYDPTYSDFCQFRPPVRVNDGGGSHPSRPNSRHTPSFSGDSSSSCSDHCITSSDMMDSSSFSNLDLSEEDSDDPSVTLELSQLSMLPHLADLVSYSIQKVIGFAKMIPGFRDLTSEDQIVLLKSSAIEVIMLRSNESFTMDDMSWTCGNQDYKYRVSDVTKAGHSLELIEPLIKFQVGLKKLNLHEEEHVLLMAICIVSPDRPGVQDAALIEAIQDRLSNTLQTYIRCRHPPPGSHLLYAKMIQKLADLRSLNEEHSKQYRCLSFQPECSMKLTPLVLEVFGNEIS
Chain of Bile acid receptor (Homo sapiens) (Q96RI1 whole entry, looked up): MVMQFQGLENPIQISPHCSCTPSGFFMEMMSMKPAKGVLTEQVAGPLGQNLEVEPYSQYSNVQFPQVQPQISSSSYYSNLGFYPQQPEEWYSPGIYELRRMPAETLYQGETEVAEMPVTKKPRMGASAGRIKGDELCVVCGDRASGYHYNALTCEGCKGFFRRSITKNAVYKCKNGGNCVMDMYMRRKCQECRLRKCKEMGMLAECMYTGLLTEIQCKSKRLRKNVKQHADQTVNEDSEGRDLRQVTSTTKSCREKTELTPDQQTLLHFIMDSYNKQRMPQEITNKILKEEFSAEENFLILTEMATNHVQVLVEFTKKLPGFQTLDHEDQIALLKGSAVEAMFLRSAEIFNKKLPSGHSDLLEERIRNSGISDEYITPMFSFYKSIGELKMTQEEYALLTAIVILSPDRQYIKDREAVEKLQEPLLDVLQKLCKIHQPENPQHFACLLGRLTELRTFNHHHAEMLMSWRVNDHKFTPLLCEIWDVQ
Chain of Peroxisome proliferator-activated receptor delta (Homo sapiens) (Q03181 whole entry, looked up): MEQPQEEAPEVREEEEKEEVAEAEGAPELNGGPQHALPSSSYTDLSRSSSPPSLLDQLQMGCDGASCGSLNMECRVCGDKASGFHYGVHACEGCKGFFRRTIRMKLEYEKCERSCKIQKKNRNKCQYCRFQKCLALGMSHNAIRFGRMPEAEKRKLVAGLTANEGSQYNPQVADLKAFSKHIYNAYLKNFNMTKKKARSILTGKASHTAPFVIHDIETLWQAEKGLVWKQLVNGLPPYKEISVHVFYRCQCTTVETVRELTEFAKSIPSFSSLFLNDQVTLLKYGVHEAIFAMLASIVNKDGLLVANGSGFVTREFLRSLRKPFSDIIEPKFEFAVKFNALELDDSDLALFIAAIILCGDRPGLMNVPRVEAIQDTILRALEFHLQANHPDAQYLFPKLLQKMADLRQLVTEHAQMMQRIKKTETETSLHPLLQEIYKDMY

CCCCCC(C)OC(=O)COc1ccc(Cl)c2cccnc12 (stereo not given)
not listed: [6] | [7]
inactive: all other assays above

Cc1ccc(O)c(N)c1
inactive: [6]

CN(C)Cc1cc(C(C)(C)C)c(O)c(C(C)(C)C)c1
inactive: [1] | [7] | [4] | [5]
